Counter-ions that a name gives are not always drawn.
Legend:
Experiment in all cases: phenotypically active (imaging signature differs from DMSO and reproducible) at any of 0.3-9 uM (binary (1 = active, 0 = inactive)); higher = active
Conditions in all cases: treatment time: 24 h
A549-ACTB-RAB5A = tested on: A549-ACTB-RAB5A
Summary of the method: (§1)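 After 24 h at 0.3, 1, 3 or 9 µM, with four wells per treatment, fifteen gene-edited A549, HepG2 and WPMY1 reporter lines carrying BFP, GFP and RFP/FusionRed were imaged live. Each well's live-cell features were expressed relative to solvent control wells. Deviation required ≥3 of 4 wells past the 95th percentile of control Euclidean distances, and reproducibility a median replicate Pearson correlation over the 95th percentile of non-replicates. Phenotypic activity rested on both.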

A549-CANX-COX4 = tested on: A549-CANX-COX4
Summary of the method: as §1

A549-GM130-SQSTM1 = tested on: A549-GM130-SQSTM1
Summary of the method: as §1

A549-TP53BP1-CLTA = tested on: A549-TP53BP1-CLTA
Summary of the method: as §1

A549-TUBA1B-RELA = tested on: A549-TUBA1B-RELA
Summary of the method: as §1

HepG2-ACTB-RAB5A = tested on: HepG2-ACTB-RAB5A
Summary of the method: as §1

HepG2-CANX-COX4 = tested on: HepG2-CANX-COX4
Summary of the method: as §1

HepG2-GM130-SQSTM1 = tested on: HepG2-GM130-SQSTM1
Summary of the method: as §1

HepG2-TP53BP1-CLTA = tested on: HepG2-TP53BP1-CLTA
Summary of the method: as §1

HepG2-TUBA1B-RELA = tested on: HepG2-TUBA1B-RELA
Summary of the method: as §1

WPMY1-ACTB-RAB5A = tested on: WPMY1-ACTB-RAB5A
Summary of the method: as §1

WPMY1-CANX-COX4 = tested on: WPMY1-CANX-COX4
Summary of the method: as §1

WPMY1-GM130-SQSTM1 = tested on: WPMY1-GM130-SQSTM1
Summary of the method: as §1

WPMY1-TP53BP1-CLTA = tested on: WPMY1-TP53BP1-CLTA
Summary of the method: as §1

WPMY1-TUBA1B-RELA = tested on: WPMY1-TUBA1B-RELA
Summary of the method: as §1

Measured: phenotypically active

CNC(C)(C)Cc1ccccc1 [mephentermine]
inactive: A549-ACTB-RAB5A 0 | A549-CANX-COX4 0 | A549-GM130-SQSTM1 0 | A549-TP53BP1-CLTA 0 | A549-TUBA1B-RELA 0 | HepG2-ACTB-RAB5A 0 | HepG2-CANX-COX4 0 | HepG2-GM130-SQSTM1 0 | HepG2-TP53BP1-CLTA 0 | HepG2-TUBA1B-RELA 0 | WPMY1-ACTB-RAB5A 0 | WPMY1-CANX-COX4 0 | WPMY1-GM130-SQSTM1 0 | WPMY1-TP53BP1-CLTA 0 | WPMY1-TUBA1B-RELA 0

CN(C)NC(=O)CCC(=O)O [Daminozide]
inactive: A549-ACTB-RAB5A 0 | A549-CANX-COX4 0 | A549-GM130-SQSTM1 0 | A549-TP53BP1-CLTA 0 | A549-TUBA1B-RELA 0 | HepG2-ACTB-RAB5A 0 | HepG2-CANX-COX4 0 | HepG2-GM130-SQSTM1 0 | HepG2-TP53BP1-CLTA 0 | HepG2-TUBA1B-RELA 0 | WPMY1-ACTB-RAB5A 0 | WPMY1-CANX-COX4 0 | WPMY1-GM130-SQSTM1 0 | WPMY1-TP53BP1-CLTA 0 | WPMY1-TUBA1B-RELA 0

CC[N+](CC)(CCCNC1=CC(=O)C(NCCC[N+](CC)(CC)Cc2ccccc2)=CC1=O)Cc1ccccc1 [Benzoquinonium dibromide]
inactive: A549-ACTB-RAB5A 0 | A549-CANX-COX4 0 | A549-GM130-SQSTM1 0 | A549-TP53BP1-CLTA 0 | A549-TUBA1B-RELA 0 | HepG2-ACTB-RAB5A 0 | HepG2-CANX-COX4 0 | HepG2-GM130-SQSTM1 0 | HepG2-TP53BP1-CLTA 0 | HepG2-TUBA1B-RELA 0 | WPMY1-ACTB-RAB5A 0 | WPMY1-CANX-COX4 0 | WPMY1-GM130-SQSTM1 0 | WPMY1-TP53BP1-CLTA 0 | WPMY1-TUBA1B-RELA 0

CO[C@H]1C=C2CCN(C)[C@H]2[C@@H]2c3cc4c(cc3[C@@H](O)O[C@@H]21)OCO4 [Unsevine]
inactive: A549-ACTB-RAB5A 0 | A549-CANX-COX4 0 | A549-GM130-SQSTM1 0 | A549-TP53BP1-CLTA 0 | A549-TUBA1B-RELA 0 | HepG2-ACTB-RAB5A 0 | HepG2-CANX-COX4 0 | HepG2-GM130-SQSTM1 0 | HepG2-TP53BP1-CLTA 0 | HepG2-TUBA1B-RELA 0 | WPMY1-ACTB-RAB5A 0 | WPMY1-CANX-COX4 0 | WPMY1-GM130-SQSTM1 0 | WPMY1-TP53BP1-CLTA 0 | WPMY1-TUBA1B-RELA 0

N#CC(CCN1CCC(C(=O)O)(c2ccccc2)CC1)(c1ccccc1)c1ccccc1 [difenoxin]
inactive: A549-ACTB-RAB5A 0 | A549-CANX-COX4 0 | A549-GM130-SQSTM1 0 | A549-TP53BP1-CLTA 0 | A549-TUBA1B-RELA 0 | HepG2-ACTB-RAB5A 0 | HepG2-CANX-COX4 0 | HepG2-GM130-SQSTM1 0 | HepG2-TP53BP1-CLTA 0 | HepG2-TUBA1B-RELA 0 | WPMY1-ACTB-RAB5A 0 | WPMY1-CANX-COX4 0 | WPMY1-GM130-SQSTM1 0 | WPMY1-TP53BP1-CLTA 0 | WPMY1-TUBA1B-RELA 0

O=C1C[C@@H]2OCC=C3C[N+]4([O-])CC[C@]56c7ccccc7N1[C@H]5[C@H]2[C@H]3C[C@@H]64 (stereo not given in full) [Genostrychnine base]
inactive: A549-ACTB-RAB5A 0 | A549-CANX-COX4 0 | A549-GM130-SQSTM1 0 | A549-TP53BP1-CLTA 0 | A549-TUBA1B-RELA 0 | HepG2-ACTB-RAB5A 0 | HepG2-CANX-COX4 0 | HepG2-GM130-SQSTM1 0 | HepG2-TP53BP1-CLTA 0 | HepG2-TUBA1B-RELA 0 | WPMY1-ACTB-RAB5A 0 | WPMY1-CANX-COX4 0 | WPMY1-GM130-SQSTM1 0 | WPMY1-TP53BP1-CLTA 0 | WPMY1-TUBA1B-RELA 0

COc1ccc2c3c1O[C@H]1C(=O)CC[C@@]4(O)[C@@H](C2)N(C)CC[C@]314 [oxycodone]
inactive: A549-ACTB-RAB5A 0 | A549-CANX-COX4 0 | A549-GM130-SQSTM1 0 | A549-TP53BP1-CLTA 0 | A549-TUBA1B-RELA 0 | HepG2-ACTB-RAB5A 0 | HepG2-CANX-COX4 0 | HepG2-GM130-SQSTM1 0 | HepG2-TP53BP1-CLTA 0 | HepG2-TUBA1B-RELA 0 | WPMY1-ACTB-RAB5A 0 | WPMY1-CANX-COX4 0 | WPMY1-GM130-SQSTM1 0 | WPMY1-TP53BP1-CLTA 0 | WPMY1-TUBA1B-RELA 0

CCCN1CCC[C@@H]2Cc3n[nH]cc3C[C@H]21 [(-)-Quinpirole hydrochloride]
inactive: A549-ACTB-RAB5A 0 | A549-CANX-COX4 0 | A549-GM130-SQSTM1 0 | A549-TP53BP1-CLTA 0 | A549-TUBA1B-RELA 0 | HepG2-ACTB-RAB5A 0 | HepG2-CANX-COX4 0 | HepG2-GM130-SQSTM1 0 | HepG2-TP53BP1-CLTA 0 | HepG2-TUBA1B-RELA 0 | WPMY1-ACTB-RAB5A 0 | WPMY1-CANX-COX4 0 | WPMY1-GM130-SQSTM1 0 | WPMY1-TP53BP1-CLTA 0 | WPMY1-TUBA1B-RELA 0

CN1[C@@H]2CC(=O)C[C@H]1[C@H](O)C2 [6-Hydroxytropinone]
inactive: A549-ACTB-RAB5A 0 | A549-CANX-COX4 0 | A549-GM130-SQSTM1 0 | A549-TP53BP1-CLTA 0 | A549-TUBA1B-RELA 0 | HepG2-ACTB-RAB5A 0 | HepG2-CANX-COX4 0 | HepG2-GM130-SQSTM1 0 | HepG2-TP53BP1-CLTA 0 | HepG2-TUBA1B-RELA 0 | WPMY1-ACTB-RAB5A 0 | WPMY1-CANX-COX4 0 | WPMY1-GM130-SQSTM1 0 | WPMY1-TP53BP1-CLTA 0 | WPMY1-TUBA1B-RELA 0

CC1=C2[C@H]3OC(=O)[C@@H](C)[C@@H]3CC[C@@]2(C)C=CC1=O [alpha-Santonin]
inactive: A549-ACTB-RAB5A 0 | A549-CANX-COX4 0 | A549-GM130-SQSTM1 0 | A549-TP53BP1-CLTA 0 | A549-TUBA1B-RELA 0 | HepG2-ACTB-RAB5A 0 | HepG2-CANX-COX4 0 | HepG2-GM130-SQSTM1 0 | HepG2-TP53BP1-CLTA 0 | HepG2-TUBA1B-RELA 0 | WPMY1-ACTB-RAB5A 0 | WPMY1-CANX-COX4 0 | WPMY1-GM130-SQSTM1 0 | WPMY1-TP53BP1-CLTA 0 | WPMY1-TUBA1B-RELA 0

COc1cc2c(cc1OC)[C@@]13CCN4CC5=CCO[C@H]6CC(=O)N2[C@H]1[C@H]6[C@H]5C[C@H]43 [Brucine]
inactive: A549-ACTB-RAB5A 0 | A549-CANX-COX4 0 | A549-GM130-SQSTM1 0 | A549-TP53BP1-CLTA 0 | A549-TUBA1B-RELA 0 | HepG2-ACTB-RAB5A 0 | HepG2-CANX-COX4 0 | HepG2-GM130-SQSTM1 0 | HepG2-TP53BP1-CLTA 0 | HepG2-TUBA1B-RELA 0 | WPMY1-ACTB-RAB5A 0 | WPMY1-CANX-COX4 0 | WPMY1-GM130-SQSTM1 0 | WPMY1-TP53BP1-CLTA 0 | WPMY1-TUBA1B-RELA 0

Reference: the supplement of paper PMC7411054
